In ChEMBL document CHEMBL5724796, “Tm Shift (DSF) assay results for EUbOPEN Chemogenomics Library” (2024):
Non-standard residues stand in square brackets, D forms with d. Residues, ends and D or L forms follow the SMILES beside them. *: point of attachment. Nle = CCCC[C@H](N)C(=O)O; Cbz = O=C(OCc1ccccc1)*; CH2F = FC*

biological target: Bromodomain-containing protein 4 (Homo sapiens) (UniProt O60885); conditions: Compound concentration 20.0 uM

Row | Structure (SMILES) | ΔTm
1 | Cc1noc(C)c1-c1cc(Cl)c(Nc2ccccc2C(=O)O)c(Cl)c1 | 2.54 °C
2 | Cc1ncccc1-c1cnc(NCc2c(F)ccc3c2CCO3)n2cnnc12 | -1.73 °C
3 | Fc1ccc(CNc2ncnc3ccc(F)cc23)cc1 | -2.88 °C
4 | CCCC[C@@H](C=O)NC(=O)[C@H](CC(C)C)NC(=O)[C@H](CC(C)C)NC(C)=O (Ac-Leu-Leu-[Nle]-aldehyde) | -2.71 °C
5 | Nc1ncnc2nc(-c3ccc(N4CCOCC4)nc3)cc(-c3cccc(Br)c3)c12 | -3.54 °C
6 | COC(=O)CC[C@H](NC(=O)[C@H](Cc1c[nH]c2ccccc12)NC(=O)OCc1ccccc1)C(=O)N[C@@H](Cc1cnc[nH]1)C(=O)N[C@@H](CC(=O)OC)C(=O)CF (Cbz-WE(OMe)HD(OMe)-CH2F) | -1.63 °C
7 | Cc1ccc(F)c2cc(C(=O)N[C@@H]3CCC[C@H](N4CC[C@H](N(C)S(C)(=O)=O)C4)C3)[nH]c12 | -1.2 °C
8 | NC(=O)c1cnc(N[C@@H]2CCCC[C@@H]2N)nc1Nc1cccc(-n2nccn2)c1 | -1.09 °C
9 | CN(CCCCCCNc1ccnc2cc(Cl)ccc12)CCCCCCNc1ccnc2cc(Cl)ccc12 | 2.96 °C
10 | CCCOc1ccc(NC(=O)CN2CCN(C)CC2)cc1-c1nc(CC)c(CC)c(=O)[nH]1 | -1.93 °C
11 | COc1cc(C(C)C)c2c(c1)S(=O)(=O)N(COc1cc(=O)n3cccc(OCCN4CCCCC4)c3n1)C2=O | -2.34 °C
12 | O=C(CCl)Nc1ccc(S(=O)(=O)c2ccc(NC(=O)CCl)cc2)cc1 | -1.5 °C
13 | CCn1c(=O)c(C)cn(Cc2nnc(-c3ccc(F)c(O)c3F)s2)c1=O | -1.52 °C
14 | Cc1ncsc1-c1ccc([C@H](C)NC(=O)[C@@H]2C[C@@H](O)CN2C(=O)[C@@H](NC(=O)COCCCOCCNC(=O)C[C@@H]2N=C(c3ccc(Cl)cc3)c3c(sc(C)c3C)-n3c(C)nnc32)C(C)(C)C)cc1 | 7 °C
15 | COc1cc2c(cc1OC)[C@H]1C[C@@H](OC(=O)[C@@H](N)C(C)C)[C@H](CC(C)C)CN1CC2 | 1.87 °C
16 | CC(=O)OCCN1C(=O)c2c(C)nc3ccc(S(=O)(=O)N4CCOCC4)cc3c2C1=O | -1.49 °C
17 | COc1cc(-c2cn(C)c(=O)c3cnccc23)cc(OC)c1CN(C)C | -1.71 °C
18 | COc1cc(Nc2ncc(F)c(Nc3ccc4c(n3)N(COP(=O)(O)O)C(=O)C(C)(C)O4)n2)cc(OC)c1OC | 0.11 °C
19 | O=C(NO)C(c1ccc(-c2ncc(C(F)(F)F)cn2)cc1)c1ccccc1F (stereo not given) | -2.36 °C
20 | Cc1ccsc1C(=CCCN1CCC[C@@H](C(=O)O)C1)c1sccc1C | 0.65 °C

Row | Structure (SMILES) | ΔTm
21 | NC(=O)c1cccc(NC(=O)CCC(=O)NCCc2cn(CCNS(=O)(=O)c3cccc(C(=O)O)c3)nn2)c1 | -2.59 °C
22 | CC(C)c1ccc(C(=O)N=C(N)N)cc1S(C)(=O)=O | -2.81 °C
23 | CCc1oc2ccccc2c1C(=O)c1cc(Br)c(O)c(Br)c1 | -6.7 °C
24 | Cc1sc(C(=O)c2cncnc2N[C@@H]2C[C@H](COS(N)(=O)=O)[C@@H](O)C2)cc1[C@@H]1NCCc2ccc(Cl)cc21 | -0.2 °C
25 | Nc1c[nH]c(=O)c2cc(-c3ccccc3)sc12 | -1.56 °C
26 | O=C(O)CCNc1cc(N2CCc3ccccc3CC2)nc(-c2cccnc2)n1 | -1.28 °C
27 | CC1(C)CC[C@]2(C(=O)O)CC[C@]3(C)C(=CC[C@@H]4[C@@]5(C)C=C(O)C(=O)C(C)(C)[C@@H]5CC[C@]43C)[C@@H]2C1 | -3.51 °C
28 | Cn1ncc2c(-c3c(-c4ccc(F)cn4)nn4c3COC(C)(C)C4)ccnc21 | 0.28 °C
29 | Cc1[nH]c2c(N3CCCCC3)c(-c3ccccc3)nn2c(=O)c1-c1ccc(O)cc1 | 0.61 °C
30 | O=C1c2ccccc2C(=O)c2oc(-c3cccnc3)nc21 | -2.99 °C
31 | Cn1c(NCCN(CCO)CCCc2ccc([N+](=O)[O-])cc2)cc(=O)n(C)c1=O | 0.07 °C
32 | CC(C)[C@H](NC(=O)OCc1ccccc1)C(=O)NC(CC(=O)O)C(=O)CF (stereo not given in full) | -3.41 °C
33 | CN(C)CCCNC(=O)c1ccc(-c2cc(O)c3ncccc3c2)cc1 | 1.76 °C
34 | O=C(c1cc(Cc2n[nH]c(=O)c3ccccc23)ccc1F)N1CC(CNC2CC2)C1 | -1.65 °C
35 | C[C@@H]1O[C@@H](CC(=O)O)CC2=C1C(=O)c1c(O)cccc1C2=O | -3.04 °C
36 | Cc1ncsc1-c1ccc([C@H](C)NC(=O)[C@@H]2C[C@@H](O)CN2C(=O)[C@@H](NC(=O)CNC(=O)c2ccc(F)c(-c3ccc(N4C[C@@H](C)N(C)[C@@H](C)C4)c(NC(=O)c4c[nH]c(=O)cc4C(F)(F)F)c3)c2)C(C)(C)C)cc1 | -6.28 °C
37 | C[C@@H]1OC(=O)NN=C1c1ccc(-c2ccc(F)cc2)c(C(F)(F)F)c1 | -3.44 °C
38 | N#C[C@@H]1CCCN1C(=O)CNC(=O)c1ccnc2ccc(OCCCN3CCN(C(=O)CN4CCN(CC(=O)O)CCN(CC(=O)O)CCN(CC(=O)O)CC4)CC3)cc12 | -2.94 °C
39 | O=C1C(=O)N(Cc2ccccc2)c2ccc(S(=O)(=O)N3CCC[C@H]3COc3ccc(C(F)(F)F)cc3)cc21 | -4.2 °C
40 | CCCCN(Cc1ccc(C(=O)NO)cc1)C(=O)Nc1ccccc1 | -1.81 °C
